Screening results (PubChem BioAssay)
MEKK2mut PB1 HTS = signal of MEK5 binding to mutant human MEKK2 PB1 domain | bead flow cytometry, Alexa488-MEK5 binding to MEKK2 mutant | percent response, % at 10 µM | actives 0.35% (n = 290,000); in the data active = percent response above about 24%, passing the limit was not always enough
dFosB act-1 = enhances mouse delta FosB homodimer DNA binding | actives 0.99% (n = 340,000) | P13346 | activation, % at 25 µM | purified delta FosB, TAMRA-CDK5 oligo fluorescence polarization; percent of positive-control signal above neutral wells;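 active = mean activation above about 17%, with every replicate also reaching it, limit read from the data, passing the limit was not always enough; inconclusive = only one of the two conditions met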
Target sequence (P13346 whole entry, looked up): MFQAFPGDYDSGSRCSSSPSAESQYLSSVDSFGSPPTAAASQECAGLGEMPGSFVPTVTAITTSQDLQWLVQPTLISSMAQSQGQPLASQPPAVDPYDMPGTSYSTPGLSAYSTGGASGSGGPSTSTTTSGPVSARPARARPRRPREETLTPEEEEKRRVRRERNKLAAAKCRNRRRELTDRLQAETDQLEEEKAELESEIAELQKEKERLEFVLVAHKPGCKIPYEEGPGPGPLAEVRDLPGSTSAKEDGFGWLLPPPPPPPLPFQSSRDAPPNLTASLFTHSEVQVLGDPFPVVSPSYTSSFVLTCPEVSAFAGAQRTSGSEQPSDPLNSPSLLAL
MEKK3 PB1 HTS = MEKK3-MEK5 PB1 interaction, increase or decrease | bead-based flow cytometry, Alexa488-MEK5 binding to MEKK3; actives lie on both sides; 0 = blocked by unlabeled MEK5, 100 = vehicle | binding response (% of control), % at 10 µM | actives 1.4% (n = 290,000);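 active = binding response more than 3 SD above or below the average of its plate-row segment, actives on both sides; inconclusive = wells at one plate position flagged as instrument error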;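 note: Alexa488 bead fluorescence after subtracting the streptavidin-only scavenger bead signal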
DNA FID counter = counter-screen for HCV NS3 helicase inhibitors: DNA intercalator displacement; DNA fluorescent intercalator displacement, fluorescence; inhibition, % at 7.9 µM; actives 0.17% (n = 290,000); AID 1845; in the data active = inhibition above about 37%;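 note: 0% = vehicle and 100% = reference compound; higher means more ethidium bromide displaced from hairpin DNA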
MEKK2wt PB1 HTS = raises or lowers MEK5 binding to wildtype human MEKK2 PB1 domain; actives 1.1% (n = 290,000); bead flow cytometry, Alexa488-MEK5 binding to MEKK2 WT; actives lie on both sides; Q9Y2U5; binding response (% of control), % at 10 µM; in the data active = binding response below about 67% or above about 130%; inconclusive = no clear call, values can overlap the other calls; inactive = in between
dFosB act-2 = activators of mouse delta FosB homodimer DNA binding; shares compounds with dFosB act-1; purified delta FosB, TAMRA-CDK5 oligo fluorescence polarization; normalised: neutral wells 0, positive control 100; activation, % at 24.9 µM; 2,400 tested, under 10 active; AID 588690;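 active = highest replicate activation at or above 34% and every replicate reaching that threshold; inconclusive = meets only one of the two criteria; inactive = meets neither criterion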;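 note: higher polarization means more probe DNA bound by delta FosB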
Active calls of the source: *; ? = inconclusive; / = no result shown. Rows were chosen to be rich in hits. Some 2.9% of all compounds tested hit in one or more screens of this group.

SMILES	MEKK2mut PB1 HTS	dFosB act-1	MEKK3 PB1 HTS	DNA FID counter	MEKK2wt PB1 HTS	dFosB act-2
COc1ccccc1NC(=O)Nc1nnc(Cc2ccccc2F)s1	2	3	101	-7	103	/
CC(=O)c1ccc(NC(=O)c2ccc(-n3cnnn3)cc2)cc1	/	24*	/	/	/	2
O=C1COc2ccc(C(=O)COC(=O)c3sc4ccccc4c3Cl)cc2N1	4	94*	107	2	103	5
COc1ccc2nc(N(CCN(C)C)C(=O)/C=C/c3cccs3)sc2c1	11	42*	107	8	137	-8
O=C(c1ccc(SCc2cccc(Br)c2)c([N+](=O)[O-])c1)N1CCN(c2ccccn2)CC1	-1	-4	99	9	98	/
CCOc1ccc(OCC)c(NC(=O)c2nnn(CC(=O)Nc3cc(C)cc(C)c3)c2N)c1	-3	61*	101	-5	101	8
COc1ccc(/C=C(/NC(=O)c2cccc([N+](=O)[O-])c2)C(=O)O)cc1OC	-1	-3	100	3	99	/
COc1ccccc1/C=C(\NC(=O)c1ccc(OC)c(OC)c1)C(=O)Nc1cc([N+](=O)[O-])ccc1C	-2	28*	86	3	97	-2
Cc1nc2c(sc(=S)n2Cc2ccco2)c(=O)n1CC(=O)Nc1ccccc1F	8	83*	105	-16	110	-1
CC1CCCC(NS(=O)(=O)c2ccc3c(c2)OCCO3)C1C (configuration not stated)	4	-3	106	-18	106	/
CC(=O)c1c(C(C)=O)c(C)n(-c2ccc(N)c(C)c2)c1C	7	-6	107	-8	110	/
CC(=O)Oc1ccc(C(=O)Nc2cccc(C(=O)c3cccc(NC(=O)c4ccc(OC(C)=O)cc4)c3)c2)cc1	-16	57*	77	-1	78	2
COc1ccc(N(C(=O)c2snc(C(N)=O)c2N)C(C(=O)NC2CCCC2)c2ccc(F)cc2)c(OC)c1 (configuration not stated)	0	32*	99	-45	95	-7
Cc1cccc(N2CCN(C(=O)[C@H](C)N3C(=O)C4CC=CCC4C3=O)CC2)c1C (some centres not stated)	/	-4	/	/	/	/
COc1cc(C(=O)NCc2ccc(C)cc2)ccc1OCc1c(C)noc1C	9	25*	106	-24	106	6
O=[N+]([O-])c1ccc(Nc2nc(N/N=C/c3cccc(F)c3)nc(N3CCCC3)n2)cc1	2	120*	87	1	114	3
Cc1nc(SCc2nc3c([N+](=O)[O-])cccc3[nH]2)c2oc3ccccc3c2n1	/	-2	/	/	/	/
CN1CCN(C2=Nc3c(Cl)cc(Cl)c4cccc2c34)CC1	-3	20*	97	19	98	-1
COc1cc(/C=N/Nc2nc(C)cc(C)n2)ccc1OC(=O)c1ccco1	-2	-3	95	-21	98	/
COc1cc2[nH]c(=O)c(C(=O)NCCCN3CCOCC3)c(O)c2cc1OC	-5	33*	108	11	101	2
C[C@H](CO)N1C[C@H](C)[C@@H](CN(C)C(=O)Nc2ccccc2)Oc2c(NS(=O)(=O)c3ccc(F)cc3)cccc2C1=O	/	-9	/	/	/	/
CCn1cc(CN2CCC(C(=O)Nc3cccc(-c4cccc(OC)c4)c3)CC2)c(C)n1	4	-13	101	11	103	/
COc1ccc(/C=C/C(=O)NC(=S)NNC(=O)[C@H]2C[C@@H]2c2ccccc2)cc1OC	-3	71*	101	-33	101	4
Cn1cc(CC(=O)NCCCN2CCCC2=O)c2ccccc21	-1	-1	96	/	94	/
Cc1ccc(CNC(=S)Nc2ccc(NS(=O)(=O)c3ccc(C)cc3)cc2)cc1	1	19*	106	-23	112	3
CCOc1ccc(Oc2ccc(NC(=O)[C@@H](NC(N)=O)[C@@H](C)CC)cc2)cc1	4	31*	111	-4	111	1
NC(=O)SC/C(=N\S(=O)(=O)c1ccccc1)Nc1ccccc1	2	0	102	0	101	/
